PERK inhibitor: blocks human PERK kinase; hit rate 0.17% among 220,000; inhibition, % at 5.6 µM; AID 1416; CHO PERK-DD fusion, SEAP luminescence translation reporter;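 active = inhibition above the mean inhibition of all tested compounds plus 3 SD, set separately per screening campaign, cut at about 2.9% in these data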;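 note: PERK kinase domain activated by AP20187 dimerizer at 100 nM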
CR mimetic SO: caloric restriction mimetics inhibiting age-related superoxide in yeast. S. cerevisiae aged cells, superoxide DHE fluorescence; hits give low values. superoxide response (% of plate mean), % at 10 µM. hit rate 0.18% among 330,000. AID 2690;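 active = superoxide response under a set limit, about three screen SD below normal, cut at about 65% in these data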;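 note: yeast aged for seven days with compound at 30 °C before DHE staining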
V-ATPase pH: alters yeast V-ATPase proton transport; S. cerevisiae, pHLuorin cytosolic pH fluorescence; response, % at 10 µM; hit rate 0.37% among 350,000; in the data active = response mostly above about 7.3%, no sharp cut-off; inactive = mostly below about 5.4%; note: actives read high
Rce1 inh: blocks yeast Ras-converting enzyme; Q03530; yeast membranes, quenched prenylated peptide cleavage fluorescence; calls only; hit rate 0.27% among 290,000;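 active = fall in fluorescence gain of 50% or more versus controls, with final raw signal at or below 3038400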
NALP1 inh: NALP1 inhibition; S. cerevisiae NALP1/ASC/caspase-1 growth, X-gal OD620, 72 h; inhibition, % at 10 µM; hit rate 0.61% among 280,000; in the data active = inhibition mostly above about 24%, no sharp cut-off; inactive = mostly below about 32%
NLRP3 yeast inh: blocks the NALP3 inflammasome reconstituted in yeast. Yeast reconstituted NLRP3/ASC/caspase-1, beta-gal luminescence, 24 h. inhibition, % at 10 µM. hit rate 0.39% among 330,000. AID 2825;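 active = inhibition of 50% or more; inactive = inhibition below 50%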
VATPase regulator: yeast V-ATPase proton transport regulation. hit rate 2% among 980. response, % at 10 µM. AID 602197. S. cerevisiae pHLuorin cytosolic pH. shares compounds with V-ATPase pH; in the data active = response above about 24%
Numbers stand for hits; 0 = inactive; - = no result shown. The list is not random: actives were taken first. Their share in the collection is about 1.6%.

SMILES	PERK inhibitor	CR mimetic SO	V-ATPase pH	Rce1 inh	NALP1 inh	NLRP3 yeast inh	VATPase regulator
Cc1ccc(C(C)C)c(OCCCN(C)Cc2ccccc2)c1	0	0	0	0	0	0	-
O=C(Nc1cccc(Cl)c1Cl)c1ccccc1OCC(=O)N1CCOCC1	-	0	11	0	0	0	0
Cc1nn(-c2ccc(Cl)cc2)c(=O)c2c(C)noc12	0	0	0	0	-	0	0
CC(C(=O)Nc1ccc2c(c1)OCO2)c1ccc([N+](=O)[O-])cc1 (stereo unspecified)	0	0	15	0	0	0	0
CCOC(=O)C1CCCCN1C(=O)CCc1nnc(-c2ccc3c(c2)OCO3)o1 (stereo unspecified)	-	0	0	0	0	0	-
NCCCC(=O)N1c2ccccc2Sc2ccc(Cl)cc21	-	0	0	0	0	0	-
CCOC(=O)c1[nH]c(=O)c2ccccc2c1O	0	0	0	0	0	0	0
CN(CC(=O)Nc1ccccc1Br)C(=O)c1cc([N+](=O)[O-])ccc1N1CCOCC1	-	0	7.0	0	-	0	0
CN(C)/C=C(\C(=O)c1ccccc1)c1nnnn1-c1ccc(F)cc1	0	0	21	0	-	0	0
O=S(=O)(NC1=NCCC1)c1ccc(F)cc1F	0	0	9.1	0	0	0	0
COc1ccc(-c2nnc(SCC(=O)N3CCOCC3)o2)cc1OC	0	0	0	0	-	0	-
Cc1cc(=O)n(-c2ccc(Cl)cc2)c(=O)[nH]1	0	0	0	0	0	0	0
Nc1ccc2c(c1)[nH]c(=O)c1cc(N)ccc12	-	-	0	-	-	-	-
CN1CCc2c(n(CC(O)CNCc3ccccc3)c3ccccc23)C1=O (stereo unspecified)	0	0	0	0	0	0	-
N#Cc1c(-c2ccccc2)c(C#N)c2nc3ccccc3n2c1N	0	0	9.1	0	0	0	0
CC(NC(=O)c1ccc(F)cc1)C(=O)NC1=NCCS1 (stereo unspecified)	0	0	0	0	0	0	0
Cc1ccc(C(=O)Nc2ccc(N3CCCCC3)cc2)cc1	-	0	9.9	-	-	0	0
C[C@@H]1CN([C@@H](C)CO)S(=O)(=O)c2ccc(Br)cc2O[C@@H]1CN(C)C(=O)c1ccncc1	-	-	5.2	-	-	-	0
COc1ccc(C2Nc3cccc4cccc(c34)N2)cc1	0	0	0	0	0	0	-
CCCN(C(=O)COC(=O)CCC(=O)c1ccccc1)c1c(N)n(Cc2ccccc2)c(=O)[nH]c1=O	-	-	9.1	-	-	-	0
O=C(CCc1nnc(-c2ccc3c(c2)OCO3)o1)NC(c1cccnc1)C(F)(F)F (stereo unspecified)	0	0	8.6	0	0	0	0
CC1(C2CC(=O)c3c(O)ccc(O)c3C2)OCCO1 (stereo unspecified)	-	-	0	-	-	-	-
CCOC(=O)Cc1cc(=O)n2[nH]c(C)c(-c3ccccc3OC)c2n1	0	0	19	0	0	0	0
COc1ccc(CCNc2nc(-c3ccco3)cc(C(F)(F)F)n2)cc1OC	0	0	11.1	-	0	0	0
COc1ccc(C(=O)COC(=O)/C=C/c2ccccc2[N+](=O)[O-])cc1	-	0	14	-	-	0	0
SMILES	PERK inhibitor	CR mimetic SO	V-ATPase pH	Rce1 inh	NALP1 inh	NLRP3 yeast inh	VATPase regulator
C[C@@H]1CN([C@H](C)CO)C(=O)c2cc(Br)cnc2O[C@H]1CN(C)C(=O)Nc1ccccc1F	-	-	0	-	-	-	-
O=C(NCCN1C(=O)S/C(=C\c2ccc(Cl)cc2)C1=O)c1ccc(F)c(S(=O)(=O)N2CCOCC2)c1	0	0	9.5	0	0	0	0
CCN(C(=O)COC(=O)CCC(=O)c1ccccc1)c1c(N)n(Cc2ccccc2)c(=O)[nH]c1=O	-	0	0	-	-	0	-
O=C(O)C1CCC1C(=O)Nc1nc(-c2ccc(Cl)s2)cs1 (stereo unspecified)	0	0	12	0	0	0	0
CC1=C(C(=O)OCc2ccccc2)C(c2ccsc2)NC(=O)N1C (stereo unspecified)	0	0	0	-	0	0	-
CN(C(=O)c1ccc(NC(=O)Cc2ccc(NC(=O)C3CCCN(C(=O)C4CCCC4)C3)cc2)cc1)C1CC1 (stereo unspecified)	-	0	20	-	-	0	0
O=C(/C=C/c1ccccc1Cl)OCC(=O)N1CCc2ccccc21	-	-	0	-	-	-	-

Compound activity as filed in PubChem BioAssay.
